# Results as given in PubChem BioAssay (NCI).
# This is part of a sample that, as a whole, favours compounds with a hit. Of some 79,000 tested, about 15% had one in any assay. A number with no mark means an inactive call. Active and inactive are the calls of the source. No stated cut-off is given here; in the data, active means growth inhibition above about 70%; inactive means the rest.
# How the values were obtained:
# [1] = NCI Yeast Anticancer Drug Screen. Data for the rad52 strain (AID 147);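 further: 0% = growth of vehicle-treated control cultures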; details: S. cerevisiae rad52 mutant growth inhibition, active compounds read high
# How it was run: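 DNA repair-defective yeast; compound exposure; growth scored against vehicle controls.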
# [2] = NCI Yeast Anticancer Drug Screen. Data for the wt1 strain (AID 149);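 further: 0% = growth of vehicle-treated wt1 cultures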; details: S. cerevisiae wt1 strain (SPY 50644) growth inhibition, active compounds read high
# How it was run: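 Growth inhibition read against vehicle controls after compound exposure of the wt1 yeast strain.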
# [3] = NCI Yeast Anticancer Drug Screen. Data for the rad50EPP+ strain (AID 151);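 further: 0% = growth of vehicle-treated control cultures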; details: S. cerevisiae rad50 mutant strain, active compounds read high
# How it was run: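 rad50EPP+ yeast treated with test compounds. Readout: growth vs vehicle control.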
# [4] = NCI Yeast Anticancer Drug Screen. Data for the mgt1 strain (AID 153); details: S. cerevisiae mgt1 mutant growth inhibition, active compounds read high
# How it was run: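 Growth inhibition relative to vehicle controls was scored for the mgt1 yeast strain after compound exposure.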
# [5] = NCI Yeast Anticancer Drug Screen. Data for the rad50 strain (AID 155);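 further: 0% = growth of vehicle-only cultures of the same strain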; details: S. cerevisiae rad50 strain growth inhibition, active compounds read high
# How it was run: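 Readout: growth inhibition relative to vehicle-treated cultures. Compound exposure was carried out in a genetically defined yeast strain deficient in DNA damage repair.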
# [6] = NCI Yeast Anticancer Drug Screen. Data for the mec2-1 strain (AID 157); details: S. cerevisiae mec2-1 strain, active compounds read high
# How it was run: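 Growth inhibition is read against vehicle-treated controls after compound exposure of the mec2-1 yeast strain, which is defective in DNA damage repair or cell cycle control.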
# [7] = NCI Yeast Anticancer Drug Screen. Data for the rad14 strain (AID 159);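 further: 0% = growth of vehicle-treated control cultures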; details: S. cerevisiae rad14 strain growth inhibition, active compounds read high
# How it was run: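 Growth inhibition vs vehicle controls; genetically altered yeast strain (DNA damage repair defect) treated with test compounds.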
# [8] = NCI Yeast Anticancer Drug Screen. Data for the sgs1 mgt1 strain (AID 161);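 further: 0% = growth of cultures given vehicle only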; details: S. cerevisiae sgs1 mgt1 strain, active compounds read high
# How it was run: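 Yeast cells carrying a defined DNA-repair defect were exposed to test compounds. Growth inhibition was measured relative to vehicle-treated controls.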
# [9] = NCI Yeast Anticancer Drug Screen. Data for the CLN2oe strain (AID 163);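 further: 0% = growth of vehicle-only control cultures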; details: S. cerevisiae CLN2oe strain, active compounds read high
# How it was run: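 Compound-treated yeast; growth vs vehicle ctrl = % inhibition. Genetically altered strain (cell-cycle control).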
# [10] = NCI Yeast Anticancer Drug Screen. Data for the cln2 rad14 strain (AID 165);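 further: 0% = growth equal to vehicle treated cultures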; details: S. cerevisiae cln2 rad14 strain, active compounds read high
# How it was run: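 Growth inhibition, relative to vehicle-treated controls, is the read-out. The test organism is a yeast strain with defined genetic alterations, cln2 rad14.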
# [11] = NCI Yeast Anticancer Drug Screen. Data for the bub3 strain (AID 167); details: S. cerevisiae bub3 mutant strain, active compounds read high
# How it was run: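 Readout: yeast growth inhibition, expressed relative to vehicle-only wells. The test organism is a mutant strain from a panel with lesions in DNA repair or checkpoint genes.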
# [12] = NCI Yeast Anticancer Drug Screen. Data for the wt2 strain (AID 169);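 further: 0% = growth of vehicle-treated yeast cultures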; details: S. cerevisiae wt2 strain growth inhibition, active compounds read high
# How it was run: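 Compound exposure of yeast; growth compared with vehicle controls; inhibition reported.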
# [13] = NCI Yeast Anticancer Drug Screen. Data for the mlh1 strain (AID 171);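 further: 0% = growth of vehicle-treated control cultures of the same strain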; details: S. cerevisiae mlh1 strain growth inhibition, active compounds read high
# How it was run: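 Compounds are applied to a genetically altered yeast strain, and its growth is compared with that of vehicle-treated cultures to give percent inhibition.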
# [14] = NCI Yeast Anticancer Drug Screen. Data for the sgs1 strain (AID 173);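 further: 0% = growth of vehicle-only control cultures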; details: S. cerevisiae sgs1 mutant, active compounds read high
# How it was run: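 Compounds applied to genetically altered yeast; growth compared with vehicle-treated cultures to give % inhibition.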
# [15] = NCI Yeast Anticancer Drug Screen. Data for the mlh1 rad18 strain (AID 175); details: S. cerevisiae mlh1 rad18 strain growth inhibition, active compounds read high
# How it was run: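 Cells of a genetically altered yeast strain, deficient in DNA damage repair, were treated with compound. Their growth was then compared with that of vehicle-treated cultures to give inhibition.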
# [16] = NCI Yeast Anticancer Drug Screen. Data for the rad18 strain (AID 177); details: S. cerevisiae rad18 mutant growth inhibition, active compounds read high
# How it was run: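 Compounds are applied to a repair-deficient yeast strain, and growth is compared with that of vehicle-treated cultures to give percent inhibition.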
# [17] = at 5.0 µM (retest, dose inferred, filed as 0.5)
# [18] = at 50.0 µM (retest, dose inferred, filed as 5.0)
smiles,measurement,setting,value
O=C(Nn1c(-c2ccccc2)nc2ccccc2c1=O)c1ccc(CS)cc1,growth inhibition,[1]; at 1.2 µM,5%
same,growth inhibition,[1]; at 3.7 µM,20%
same,growth inhibition,[1]; at 11.0 µM,12%
same,growth inhibition,[1]; at 33.0 µM,53%
same,growth inhibition,[1]; at 100.0 µM,98% (active)
same,growth inhibition,[2]; at 1.2 µM,-4%
same,growth inhibition,[2]; at 3.7 µM,-6%
same,growth inhibition,[2]; at 11.0 µM,-1%
same,growth inhibition,[2]; at 33.0 µM,23%
same,growth inhibition,[2]; at 100.0 µM,98% (active)
same,growth inhibition,[3]; at 1.2 µM,-2%
same,growth inhibition,[3]; at 3.7 µM,6%
same,growth inhibition,[3]; at 11.0 µM,5%
same,growth inhibition,[3]; at 33.0 µM,31%
same,growth inhibition,[3]; at 100.0 µM,76% (active)
same,growth inhibition,[4]; at 1.2 µM,-9%
same,growth inhibition,[4]; at 3.7 µM,-19%
same,growth inhibition,[4]; at 11.0 µM,-17%
same,growth inhibition,[4]; at 33.0 µM,23%
same,growth inhibition,[4]; at 100.0 µM,97% (active)
same,growth inhibition,[5]; at 1.2 µM,-5%
same,growth inhibition,[5]; at 3.7 µM,2%
same,growth inhibition,[5]; [17],-35%
same,growth inhibition,[5]; at 11.0 µM,8%
same,growth inhibition,[5]; at 33.0 µM,47%
same,growth inhibition,[5]; [18],10%
same,growth inhibition,[5]; at 50.0 µM,79.2% (active)
same,growth inhibition,[5]; at 100.0 µM,98% (active)
same,growth inhibition,[6]; at 1.2 µM,-4%
same,growth inhibition,[6]; at 3.7 µM,-17%
same,growth inhibition,[6]; [17],-23%
same,growth inhibition,[6]; at 11.0 µM,-15%
same,growth inhibition,[6]; at 33.0 µM,24%
same,growth inhibition,[6]; [18],34%
same,growth inhibition,[6]; at 50.0 µM,43.4%
same,growth inhibition,[6]; at 100.0 µM,97% (active)
same,growth inhibition,[7]; at 1.2 µM,-16%
same,growth inhibition,[7]; at 3.7 µM,-16%
same,growth inhibition,[7]; at 11.0 µM,-19%
same,growth inhibition,[7]; at 33.0 µM,21%
same,growth inhibition,[7]; at 100.0 µM,97% (active)
same,growth inhibition,[8]; [17],-11%
same,growth inhibition,[8]; [18],27%
same,growth inhibition,[8]; at 50.0 µM,60.2%
same,growth inhibition,[9]; at 1.2 µM,-11%
same,growth inhibition,[9]; at 3.7 µM,10%
same,growth inhibition,[9]; at 11.0 µM,0%
same,growth inhibition,[9]; at 33.0 µM,20%
same,growth inhibition,[9]; at 100.0 µM,97% (active)
same,growth inhibition,[10]; [17],19%
same,growth inhibition,[10]; [18],40%
same,growth inhibition,[10]; at 50.0 µM,27.5%
same,growth inhibition,[11]; at 1.2 µM,-7%
same,growth inhibition,[11]; at 3.7 µM,-14%
same,growth inhibition,[11]; [17],-12%
same,growth inhibition,[11]; at 11.0 µM,-13%
same,growth inhibition,[11]; at 33.0 µM,47%
same,growth inhibition,[11]; [18],81% (active)
same,growth inhibition,[11]; at 50.0 µM,50.8%
same,growth inhibition,[11]; at 100.0 µM,98% (active)
same,growth inhibition,[12]; at 1.2 µM,9%
same,growth inhibition,[12]; at 3.7 µM,6%
same,growth inhibition,[12]; at 11.0 µM,9%
same,growth inhibition,[12]; at 33.0 µM,34%
same,growth inhibition,[12]; at 100.0 µM,98% (active)
same,growth inhibition,[13]; at 1.2 µM,9%
same,growth inhibition,[13]; at 3.7 µM,7%
same,growth inhibition,[13]; at 11.0 µM,10%
same,growth inhibition,[13]; at 33.0 µM,53%
same,growth inhibition,[13]; at 100.0 µM,98% (active)
same,growth inhibition,[14]; at 1.2 µM,15%
same,growth inhibition,[14]; at 3.7 µM,8%
same,growth inhibition,[14]; at 11.0 µM,21%
same,growth inhibition,[14]; at 33.0 µM,65%
same,growth inhibition,[14]; at 100.0 µM,98% (active)
same,growth inhibition,[15]; [17],-22%
same,growth inhibition,[15]; [18],74% (active)
same,growth inhibition,[15]; at 50.0 µM,48%
same,growth inhibition,[16]; at 1.2 µM,15%
same,growth inhibition,[16]; at 3.7 µM,16%
same,growth inhibition,[16]; at 11.0 µM,14%
same,growth inhibition,[16]; at 33.0 µM,62%
same,growth inhibition,[16]; at 100.0 µM,98% (active)
